High-throughput results from PubChem.
This is a sample that favours compounds with a hit; in the whole collection about 6.1% have one here.
D1 ag = Allosteric Agonists of the Human D1 Dopamine Receptor: qHTS. AID 504660, 2011. actives 1% (n = 360,000). activation, % at 2 µM. D(1A) dopamine receptor (Homo sapiens), P21728. HEK293 T-REx D1 cells, calcium flux, agonist mode; in the data active means activation above about 30%; further: 0% is about no effect
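Agonism was scored from calcium flux recorded over 180 s (1 read/s) after pintool compound addition, following a 10-cycle baseline. Cells were inducible force-coupled HEK293 TREx D1, plated overnight at 30 C and loaded with no-wash calcium dye.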
ERG Ets-DNA blk = qHTS for Small Molecule Inhibitors of the ERG Ets/DNA interaction. Transcriptional regulator ERG (Homo sapiens), P11308. fluorescence polarization, His-ERG Ets domain / labelled DNA. Potency, µM (doses to about 76.9 µM), for the others: at the top dose FP activity, negative = inhibition, actives largely listed as inhibitors. actives 0.028% (n = 370,000); active means well fitted inhibition curve with a large enough effect in the polarisation, with a control signal flat; inconclusive means small, poorly fitted or top-dose-only effect, or effect the other way, or a change in a side signal; inactive means no such curve, though single readings can be large or run the other way; the % refers to the polarisation;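 further: polarization taken with two DNA probes labelled with fluorescein and Texas red; potency means the concentration at half of the fitted maximal effect; % of control where 0% means no effect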
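His-tagged ERG Ets domain (1 uM in the protein solution; 300mM KCl, 50mM Tris-HCl, 1mM EDTA, 1mM DTT, pH 7.5) received compound, then a probe mix of 5 nM fluorescein-DNA and 100nM Texas-615-DNA. Fluorescence polarization was read for both dyes.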
DRD3 agonist = qHTS of D3 Dopamine Receptor Agonist: qHTS. D(3) dopamine receptor (Homo sapiens), P35462. D3R DiscoveRx beta-arrestin cells, luminescence, 90 min. max activation, %. actives 0.58% (n = 410,000). AID 652048, 2013; in the data active means max activation above about 30%; further: 0% is about no effect
Target sequence (P35462 whole entry, looked up): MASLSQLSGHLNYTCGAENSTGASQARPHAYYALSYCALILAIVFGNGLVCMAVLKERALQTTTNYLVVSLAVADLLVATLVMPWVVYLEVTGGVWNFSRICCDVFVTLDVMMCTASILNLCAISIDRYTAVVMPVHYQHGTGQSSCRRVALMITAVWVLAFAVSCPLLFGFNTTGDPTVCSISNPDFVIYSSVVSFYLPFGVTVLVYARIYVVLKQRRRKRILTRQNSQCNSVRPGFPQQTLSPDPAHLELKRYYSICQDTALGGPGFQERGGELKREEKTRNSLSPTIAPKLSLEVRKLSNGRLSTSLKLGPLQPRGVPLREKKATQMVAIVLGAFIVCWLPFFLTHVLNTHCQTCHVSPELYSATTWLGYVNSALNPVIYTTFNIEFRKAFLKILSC
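Cells at 1500/well, incubated overnight, then treated with pinned compounds (dopamine as control) for 90 min at 37 degrees C. DiscoveRx reagent added for 30 - 60 minutes at room temperature; luminescence read.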
D1 PAM = Potentiators of Human D1 Dopamine Receptor: qHTS | D(1A) dopamine receptor (Homo sapiens), P21728 | potentiation, % at 10 µM | actives 0.036% (n = 360,000) | HEK293 TREx D1 cells, calcium flux, dopamine EC20 potentiation | AID 504651, 2011; in the data active means potentiation above about 30%; further: 0% is about no effect
D3 antag = qHTS of D3 Dopamine Receptor Antagonist: qHTS; D3R cells, DiscoveRx beta-arrestin luminescence, antagonist mode; active compounds read low; max response, negative = inhibition, %; actives 2.5% (n = 360,000); AID 652054, 2013; in the data active means max response below about -50%; inconclusive means no clear call, values can overlap the other calls; further: on the % scale 0 is the no-effect control and ±100 the full control effect
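Cells plated overnight at 1500 cells/well, then exposed to library compounds with dopamine controls for 90 minutes at 37 degrees C. DiscoveRx reagent added for 30–60 minutes at room temperature; luminescence read, quantitative HTS format.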
D1 antag = Antagonist of Human D 1 Dopamine Receptor: qHTS; D(1A) dopamine receptor (Homo sapiens), P21728; HEK293 TREx D1 cells, calcium flux, dopamine EC80; active compounds read low; activity change, negative = inhibition, % at 10 µM; actives 3.2% (n = 360,000); in the data active means activity change below about -30%; further: on the % scale 0 is the no-effect control and ±100 the full control effect
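HEK293 T-REx cells expressing inducible, force-coupled D1 receptor; no-wash Ca dye, 30–90 min RT. Cmpd → 180 s read at 1 Hz → EC80 DA → 180 s read.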
* marks the source's active call; other numbers are inactive results; ? = inconclusive; nt = no result given; ! = not confirmed by another sample.

SMILES | D1 ag | ERG Ets-DNA blk | DRD3 agonist | D1 PAM | D3 antag | D1 antag
C[N+](C)(C)CCOC(=O)C(O)(c1ccccc1)c1ccccc1 | nt | nt | 8 | nt | nt | nt
Cc1cc(-c2ccccc2)cc(-c2ccccc2)[n+]1CCc1ccccc1 | -2 | 8% | 0 | -12 | 19 | -43*
COc1ccccc1N1CCN(CCc2ccccc2)CC1 | 3 | 10% | -1 | -7 | -104* | -47*
Cc1ccc(-n2c(O)c(/C=C/C=Nc3ccccc3)c(=O)[nH]c2=O)cc1 | 50* | nt | 5 | 8 | 0 | 22
Cc1ccc(S(=O)(=O)N(c2cc(Cl)c(O)c(Cl)c2)P(=O)(OC(C)C)OC(C)C)cc1 | 0 | 1% | 5 | -13 | -1 | -33*
CCC(=NCCOc1ccc(Cl)cc1)c1c(O)n(C)c(=O)n(C)c1=O | 8 | 3% | 4 | -9 | 23 | -42*
CCN(CC)c1ccc(N=Cc2c(O)[nH]c(=O)[nH]c2=O)cc1 | 11 | -5% | 1 | -7 | -3 | -11
C[C@]12CCC(=O)C[C@@H]1CC[C@@H]1[C@@H]2CC[C@@]2(C)[C@H]1CC[C@]2(C)O | 12 | nt | 8 | -2 | nt | -16
CCOC(=O)[C@]12Cc3cc(OC)ccc3[C@H]1N(C1CCCCC1)C(=O)c1cc(OC)ccc12 | nt | nt | -7 | nt | ? | nt
Cc1cc(C)cc(-n2c(=O)[nH]c3ccccc3c2=O)c1 | 15 | 9% | 1 | 0 | nt | -10
Clc1ccc(COC(Cn2ccnc2)c2ccc(Cl)cc2Cl)c(Cl)c1 (stereo unspecified) | 12 | 11% | 47*! | -3 | -8 | -48*
CCCNC(=O)N1[C@H]2CC[C@@H]1C(C(=O)OC)=C(c1ccc(F)cc1F)C2 | 1 | 5% | 3 | 8 | 6 | -1
Cc1ncc(CN2CCCC(C(=O)c3cccc(Cl)c3)C2)s1 (stereo unspecified) | 1 | -5% | -6 | 2 | -7 | 17
CCC(C)n1c(O)c(C(c2ccccn2)c2c(O)n(C(C)CC)c(=S)[nH]c2=O)c(=O)[nH]c1=S (stereo unspecified) | 2 | nt | -1 | -5 | -18 | -28
C=CC[C@]1(O)CC[C@H]2[C@@H]3CCC4=CC(=O)CCC4=C3C=C[C@@]21C | nt | nt | 18 | nt | nt | nt
C=C1C(=O)O[C@@H]2C[C@@H](C)[C@@H]3C=CC(=O)[C@@]3(C)[C@@H](O)[C@H]12 | 1 | -1% | -75 | -4 | -102* | 19
COC(=O)C(Cc1ccc(N(CCCl)CCCl)cc1)N=Cc1ccccc1O (stereo unspecified) | 7 | 5% | -8 | -12 | ? | -40*
COCCOC(=O)C1=C(N)Oc2c(c(=O)oc3ccccc23)[C@@]12C(=O)Nc1ccccc12 | 3 | 2% | -1 | 4 | 0 | 2
Cc1ccc(C2N(c3ccccn3)C(=O)C3CCCN32)o1 (stereo unspecified) | 1 | -15% | 3 | 0 | 3 | 2
O=S1(=O)N(Cc2ccccc2Cl)CCCN1Cc1ccccc1Cl | 19 | -1% | -5 | 3 | nt | -3
CCOc1cccc(CNC2CN3CCC2CC3)c1 (stereo unspecified) | 3 | 2% | -1 | -7 | -15 | -51*
CC(NCc1ccc(Cl)c(Cl)c1)C(O)c1ccccc1 (stereo unspecified) | 11 | nt | -37 | -8 | -65* | -1
O=C(c1ccc(CNS(=O)(=O)c2ccccc2)cc1)N1CCC2(CC1)OCCO2 | 2 | -1% | 0 | 0 | -53* | -9
Fc1ccccc1CCNCc1cccc(Cl)c1Cl | nt | nt | -32 | nt | -58* | nt
CN1C(=O)NC(=O)C2(Cc3ccccc3N3CCOCC32)C1=O (stereo unspecified) | 4 | -3% | 3 | -6 | 15 | -32*
SMILES | D1 ag | ERG Ets-DNA blk | DRD3 agonist | D1 PAM | D3 antag | D1 antag
O=c1[nH]c(=S)[nH]c(O)c1N=Nc1ccc(S(=O)(=O)N2CCc3ccccc32)cc1 | 1 | 9% | -6 | -3 | -29 | 7
COc1cccc(C(=O)C2CCCN(Cc3ccc(F)cc3)C2)c1 (stereo unspecified) | 2 | -6% | -24 | 0 | -56* | -5
N/C(=N\N=C\c1ccc(O)cc1O)N[N+](=O)[O-] | 0 | 2% | -4 | 1 | -64* | 4
CCC(c1nnnn1Cc1ccccc1)N1CCC(n2c(=O)[nH]c3ccccc32)CC1 (stereo unspecified) | nt | nt | -4 | nt | 19 | nt
Cc1ccccc1CN1Cc2cnnn2-c2ccccc2C1C#N (stereo unspecified) | nt | 0% | -66 | nt | -115* | nt
O=C(Nc1ccc(Cl)cc1C(=O)c1ccccc1)c1ccco1 | 5 | 6% | -4 | -5 | -22 | -33*
C[C@]12CCC3C(CC[C@@H]4CC(=O)CC[C@]34C)C1CC[C@@H]2O (stereo partly specified) | nt | 8% | 12 | nt | 18 | nt
CCC(=NCCc1c[nH]c2ccccc12)c1c(O)n(C)c(=O)n(C)c1=O | 11 | -5% | 65* | -4 | 29 | -31*
COC(=O)Cn1cc(C(=O)c2ccccc2F)c2ccccc21 | 3 | 11% | -8 | -5 | -24 | -10
O=C(c1ccc2nc3ccc(Cl)cc3c(=O)n2c1)N1CCC2(CC1)OCCO2 | nt | -11% | 10 | nt | -12 | nt
Cc1[nH]c2ccccc2c1C1=CCNCC1 | -1 | 12% | -24 | 2 | ? | 4
O=C(N/N=C/c1c(O)n(CCc2ccccc2)c(=O)[nH]c1=O)c1ccncc1 | -1 | 4% | 10 | 2 | -14 | -37*
Cc1cc(Cl)ccc1OCC(=O)O | 1 | 0% | -88 | -3 | -110* | -15
c1cnc2c(c1)ncn2C1CCNCC1 | 0 | -5% | -8 | -1 | nt | 12
C[C@H]1O[C@H]1P(=O)(O)O | 0 | 45% | -11 | -4 | -14 | 6
COc1ccc(CC(=O)N2CCN(C)CC2)cc1OC | -2 | nt | -3 | -6 | -71* | 3
COC(=O)C1=C(c2cccc(OCc3ccccc3)c2)C[C@@H]2CC[C@H]1N2C(=O)NCCN1CCOCC1 | -1 | -9% | -2 | -2 | 0 | 4
CCOC(=O)CNC(=S)N1CC2C[C@@H](C1)Cn1c2cccc1=O | 6 | 3% | 2 | -6 | -1 | 1
c1ccc2c(c1)CNCc1cnnn1-2 | nt | 2% | 15 | nt | 18 | nt
CC(=O)/C=C/c1ccccc1 | nt | -1% | 3 | nt | 18 | nt
